This passage reports growth inhibition results from PubChem BioAssay (NCI).

Assay [1] in a line: NCI Yeast Anticancer Drug Screen. Data for the rad50 strain (AID 155).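 Further: 0% = growth of vehicle-only cultures of the same strain.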 To be noted: S. cerevisiae rad50 strain growth inhibition, hits give high values. The procedure, abridged: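 Yeast carrying a defined DNA repair defect were exposed to test compounds, and growth was compared with vehicle-treated controls to give percent inhibition.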
Assay [2] in a line: NCI Yeast Anticancer Drug Screen. Data for the mec2-1 strain (AID 157). Particulars: S. cerevisiae mec2-1 strain, hits give high values. The method, boiled down: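 Vehicle-treated cultures served as reference for growth inhibition of compound-exposed mec2-1 yeast.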
Assay [3] is described as follows: NCI Yeast Anticancer Drug Screen. Data for the sgs1 mgt1 strain (AID 161).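 Further: 0% = growth of cultures given vehicle only.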 Particulars: S. cerevisiae sgs1 mgt1 strain, hits give high values. The procedure, abridged:
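Inhibition of yeast growth, normalised to vehicle-treated controls, is reported for a strain bearing genetic alterations in DNA damage repair.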

Assay [4] is described as follows: NCI Yeast Anticancer Drug Screen. Data for the cln2 rad14 strain (AID 165).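 Further: 0% = growth equal to vehicle treated cultures.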 To be noted: S. cerevisiae cln2 rad14 strain, hits give high values. The procedure, abridged: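 Each compound was tested on cln2 rad14 yeast. Inhibition of growth was calculated against vehicle-exposed controls.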
Assay [5] can be described thus: NCI Yeast Anticancer Drug Screen. Data for the bub3 strain (AID 167). To be noted: S. cerevisiae bub3 mutant strain, hits give high values. The method, boiled down:
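Compounds were applied to a genetically altered yeast strain carrying a cell-cycle control defect. Growth inhibition was scored against vehicle-treated controls.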

Assay [6] in a line: NCI Yeast Anticancer Drug Screen. Data for the mlh1 rad18 strain (AID 175). To be noted: S. cerevisiae mlh1 rad18 strain growth inhibition, hits give high values. The procedure, abridged: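 Vehicle-treated cultures served as the reference for growth inhibition in a yeast strain carrying DNA damage repair alterations exposed to each compound.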
Where [7] appears, read: at 5.0 µM (retest, dose inferred, filed as 0.5).
[8] abbreviates: at 50.0 µM (retest, dose inferred, filed as 5.0).

Compounds without any hit were thinned out: in the full panel of roughly 79,000, 15% have a hit. Unmarked numbers belong to inactive results. Active and inactive are the calls of the source. No stated cut-off is given here; in the data, active means growth inhibition above about 70%; inactive means the rest.

Regarding `CC(=O)Nc1cc(Cl)c2c(c1)C(=O)c1ccccc1-2`, the growth inhibition is 64% in assay [1] (setting [7]); 82% (active) in assay [1] (setting [8]); 91.8% (active) in assay [1] (at 50.0 µM); 34% in assay [2] (setting [7]); 61% in assay [2] (setting [8]); 14.6% in assay [2] (at 50.0 µM). Also, the growth inhibition in assay [3] (setting [7]) was 43%; in assay [3] (setting [8]), 77% (active); in assay [3] (at 50.0 µM), 35.6%; in assay [4] (setting [7]), 24%; in assay [4] (setting [8]), 35%; in assay [4] (at 50.0 µM), -23.4%. Moreover, the growth inhibition was 14% in assay [5] (setting [7]); 38% in assay [5] (setting [8]); 19.1% in assay [5] (at 50.0 µM); 41% in assay [6] (setting [7]); 79% (active) in assay [6] (setting [8]); 33% in assay [6] (at 50.0 µM).

Regarding `O=C(Cc1ccccc1)OC(C(=O)c1ccccc1)c1ccccc1` (stereo not given), the growth inhibition in assay [1] (setting [7]) was 4%; in assay [1] (setting [8]), 94% (active); in assay [1] (at 50.0 µM), -15.7%; in assay [2] (setting [7]) it was 7%; in assay [2] (setting [8]), 95% (active); in assay [2] (at 50.0 µM) it was 10.3%. The growth inhibition was 3% in assay [3] (setting [7]); 93% (active) in assay [3] (setting [8]); -0.1% in assay [3] (at 50.0 µM); 2% in assay [4] (setting [7]); 90% (active) in assay [4] (setting [8]); -12.3% in assay [4] (at 50.0 µM). The growth inhibition was 20% in assay [5] (setting [7]); 92% (active) in assay [5] (setting [8]); 72.2% (active) in assay [5] (at 50.0 µM); 4% in assay [6] (setting [7]); 92% (active) in assay [6] (setting [8]); -3.1% in assay [6] (at 50.0 µM).

In the case of `CNCCN[C@@H]1c2cc3c(cc2[C@@H](c2cc(OC)c(O)c(OC)c2)[C@H]2C(=O)OC[C@@H]21)OCO3`, the growth inhibition in assay [1] (setting [7]) was 96% (active); in assay [1] (setting [8]) it was 97% (active); in assay [1] (at 50.0 µM), 78.8% (active); in assay [2] (setting [7]) it was 43%; in assay [2] (setting [8]) it was 91% (active); in assay [2] (at 50.0 µM), 65.3%. Besides, the growth inhibition in assay [3] (setting [7]) was -24%; in assay [3] (setting [8]) it was 75% (active); in assay [3] (at 50.0 µM) it was 88.1% (active); in assay [4] (setting [7]), 3%; in assay [4] (setting [8]), 42%; in assay [4] (at 50.0 µM), 82.4% (active). Further, the growth inhibition in assay [5] (setting [7]) was -3%; in assay [5] (setting [8]), 84% (active); in assay [5] (at 50.0 µM), 87% (active); in assay [6] (setting [7]), 43%; in assay [6] (setting [8]), 89% (active); in assay [6] (at 50.0 µM) it was 87.8% (active).

Consider `CCCCCCCCCCCCCCCCCC[N+]1(CC)CCCCC1`, for which the growth inhibition in assay [1] (setting [7]) was 99% (active); in assay [1] (setting [8]), 99% (active); in assay [1] (at 50.0 µM), 90.3% (active); in assay [2] (setting [7]) it was 99% (active); in assay [2] (setting [8]), 99% (active); in assay [2] (at 50.0 µM), 91.2% (active). Further, the growth inhibition in assay [3] (setting [7]) is 99% (active); in assay [3] (setting [8]), 99% (active); in assay [3] (at 50.0 µM), 91.5% (active); in assay [4] (setting [7]), 99% (active); in assay [4] (setting [8]), 99% (active); in assay [4] (at 50.0 µM), 90.2% (active). The growth inhibition is 99% (active) in assay [5] (setting [7]); 99% (active) in assay [5] (setting [8]); 90.4% (active) in assay [5] (at 50.0 µM); 99% (active) in assay [6] (setting [7]); 99% (active) in assay [6] (setting [8]); 89.2% (active) in assay [6] (at 50.0 µM).

For `O=[N+]([O-])c1ccccc1CC(c1c[nH]c2ccccc12)c1c[nH]c2ccccc12`, the growth inhibition in assay [1] (setting [7]) is 0%; in assay [1] (setting [8]), 73% (active); in assay [1] (at 50.0 µM), 86% (active); in assay [2] (setting [7]) it was -1%; in assay [2] (setting [8]), 74% (active); in assay [2] (at 50.0 µM) it was 80.7% (active). In addition, the growth inhibition in assay [3] (setting [7]) is -2%; in assay [3] (setting [8]) it was 70% (active); in assay [3] (at 50.0 µM), 82.9% (active); in assay [4] (setting [7]), 1%; in assay [4] (setting [8]), 80% (active); in assay [4] (at 50.0 µM), 78.9% (active). For the same compound, the growth inhibition in assay [5] (setting [7]) is -1%; in assay [5] (setting [8]), 80% (active); in assay [5] (at 50.0 µM) it was 55.8%; in assay [6] (setting [7]) it was 1%; in assay [6] (setting [8]) it was 81% (active); in assay [6] (at 50.0 µM), 87.3% (active).

With `O=[N+]([O-])c1ccc(S(=O)(=O)C/C=C/CCl)c([N+](=O)[O-])c1`, the growth inhibition in assay [1] (setting [7]) is 54%; in assay [1] (setting [8]), 99% (active); in assay [1] (at 50.0 µM) it was 99.2% (active); in assay [2] (setting [7]) it was 34%; in assay [2] (setting [8]), 100% (active); in assay [2] (at 50.0 µM), 99.6% (active). Moreover, the growth inhibition was 43% in assay [3] (setting [7]); 99% (active) in assay [3] (setting [8]); 99.5% (active) in assay [3] (at 50.0 µM); 20% in assay [4] (setting [7]); 99% (active) in assay [4] (setting [8]); 99.5% (active) in assay [4] (at 50.0 µM). Moreover, the growth inhibition in assay [5] (setting [7]) was 37%; in assay [5] (setting [8]), 99% (active); in assay [5] (at 50.0 µM), 99.4% (active); in assay [6] (setting [7]), 71% (active); in assay [6] (setting [8]), 99% (active); in assay [6] (at 50.0 µM) it was 99.5% (active).

With `C=C1C(=O)OC(CCCCCCCCCCCCC)C1C(=O)O` (stereo not given), the growth inhibition in assay [1] (setting [7]) is 69%; in assay [1] (setting [8]), 89% (active); in assay [1] (at 50.0 µM), 84% (active); in assay [2] (setting [7]), 93% (active); in assay [2] (setting [8]), 89% (active); in assay [2] (at 50.0 µM) it was 89.5% (active). Moreover, the growth inhibition was 71% (active) in assay [3] (setting [7]); 84% (active) in assay [3] (setting [8]); 76.3% (active) in assay [3] (at 50.0 µM); 63% in assay [4] (setting [7]); 85% (active) in assay [4] (setting [8]); 85% (active) in assay [4] (at 50.0 µM). Besides, the growth inhibition in assay [5] (setting [7]) is 86% (active); in assay [5] (setting [8]) it was 90% (active); in assay [5] (at 50.0 µM) it was 86.5% (active); in assay [6] (setting [7]) it was 86% (active); in assay [6] (setting [8]), 89% (active); in assay [6] (at 50.0 µM) it was 80.8% (active).

For `Cn1c(=O)cc[nH]c1=O`, the growth inhibition in assay [1] (setting [7]) was -1%; in assay [1] (setting [8]) it was 3%; in assay [1] (at 50.0 µM) it was 4.85%; in assay [2] (setting [7]) it was 0%; in assay [2] (setting [8]) it was -1%; in assay [2] (at 50.0 µM), 3.9%. For the same compound, the growth inhibition in assay [3] (setting [7]) is 0%; in assay [3] (setting [8]), 2%; in assay [3] (at 50.0 µM) it was 5.45%; in assay [4] (setting [7]) it was 0%; in assay [4] (setting [8]) it was -1%; in assay [4] (at 50.0 µM) it was -0.75%. Moreover, the growth inhibition in assay [5] (setting [7]) is 1%; in assay [5] (setting [8]), -5%; in assay [5] (at 50.0 µM), 98.8% (active); in assay [6] (setting [7]) it was -5%; in assay [6] (setting [8]), 1%; in assay [6] (at 50.0 µM) it was 14.2%.

Turning to `Clc1cccc(Cl)c1C(Nc1nncs1)Nc1nncs1`, the growth inhibition was 0% in assay [1] (setting [7]); 85% (active) in assay [1] (setting [8]); 93.2% (active) in assay [1] (at 50.0 µM); -9% in assay [2] (setting [7]); 51% in assay [2] (setting [8]); 79.8% (active) in assay [2] (at 50.0 µM). For the same compound, the growth inhibition in assay [3] (setting [7]) is 0%; in assay [3] (setting [8]), 55%; in assay [3] (at 50.0 µM), 88.2% (active); in assay [4] (setting [7]), 8%; in assay [4] (setting [8]) it was 42%; in assay [4] (at 50.0 µM) it was 72.9% (active). The growth inhibition was -11% in assay [5] (setting [7]); 56% in assay [5] (setting [8]); 53% in assay [5] (at 50.0 µM); 0% in assay [6] (setting [7]); 94% (active) in assay [6] (setting [8]); 97.3% (active) in assay [6] (at 50.0 µM).

Take `C=C1C2Oc3ccccc3C1N(c1ccccc1)O2` (stereo not given): the growth inhibition was 9% in assay [1] (setting [7]); 23% in assay [1] (setting [8]); 35% in assay [1] (at 50.0 µM); 8% in assay [2] (setting [7]); 35% in assay [2] (setting [8]); 19.9% in assay [2] (at 50.0 µM). Besides, the growth inhibition is 4% in assay [3] (setting [7]); 62% in assay [3] (setting [8]); 66% in assay [3] (at 50.0 µM); 4% in assay [4] (setting [7]); 24% in assay [4] (setting [8]); 39.1% in assay [4] (at 50.0 µM). The growth inhibition in assay [5] (setting [7]) is 1%; in assay [5] (setting [8]), 26%; in assay [5] (at 50.0 µM) it was 9.45%; in assay [6] (setting [7]), 5%; in assay [6] (setting [8]), 35%; in assay [6] (at 50.0 µM), 70.5% (active).
